Measured values from the supplement of paper PMC8728848.
The sample as a whole holds a higher share of the strongest signals than the screen did.

Tests used:
Experiment in all cases: glycan array binding signal (z-score within array); higher = stronger binding
Settings in all cases: glycan notation: IUPAC condensed, linker removed
[1] = biological target: GalNAc(b1-4)GlcNAc(b1-2)Man(a1-3)[GalNAc(b1-4)GlcNAc(b1-2)Man(a1-6)]Man(b1-4)GlcNAc(b1-4)GlcNAc
Method in brief: (§1)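 Negative Z-scores can be read as non-binding. The Z-score is calculated within each array and then averaged across arrays of one protein sequence at different concentrations or buffers and across linkers. Arrays, 3228 in all, were curated from the Consortium for Functional Glycomics database and kept only where the protein sequence was available.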

[2] = biological target: GalNAc(b1-4)GlcNAc6S
Method in brief: as §1

[3] = biological target: GlcNAc(a1-4)Gal(b1-4)GalNAc
Method in brief: as §1

[4] = biological target: GlcNAc(a1-4)Gal(b1-4)GlcNAc(b1-3)Gal(b1-4)[Fuc(a1-3)]GlcNAc(b1-3)Gal(b1-4)[Fuc(a1-3)]GlcNAc
Method in brief: as §1

[5] = biological target: GlcNAc(b1-2)[GlcNAc(b1-4)]Man(a1-3)[GlcNAc(b1-4)][GlcNAc(b1-2)[GlcNAc(b1-6)]Man(a1-6)]Man(b1-4)GlcNAc(b1-4)GlcNAc
Method in brief: as §1

[6] = biological target: GlcNAc(b1-2)[GlcNAc(b1-6)]Man(a1-6)[GlcNAc(b1-4)][GlcNAc(b1-2)Man(a1-3)]Man(b1-4)GlcNAc(b1-4)GlcNAc
Method in brief: as §1

[7] = biological target: GlcNAc(b1-3)Fuc
Method in brief: as §1

[8] = biological target: GlcNAc(b1-3)Gal
Method in brief: as §1

[9] = biological target: GlcNAc(b1-3)Gal(b1-4)GlcNAc(b1-3)Gal(b1-4)GlcNAc(b1-2)Man(a1-3)[GlcNAc(b1-3)Gal(b1-4)GlcNAc(b1-3)Gal(b1-4)GlcNAc(b1-2)Man(a1-6)]Man(b1-4)GlcNAc(b1-4)[Fuc(a1-6)]GlcNAc
Method in brief: as §1

[10] = biological target: GlcNAc(b1-3)Gal(b1-4)GlcNAc(b1-3)Gal(b1-4)GlcNAc(b1-3)Gal(b1-4)GlcNAc(b1-2)Man(a1-3)[GlcNAc(b1-3)Gal(b1-4)GlcNAc(b1-3)Gal(b1-4)GlcNAc(b1-3)Gal(b1-4)GlcNAc(b1-2)Man(a1-6)]Man(b1-4)GlcNAc(b1-4)[Fuc(a1-6)]GlcNAc
Method in brief: as §1

[11] = biological target: Kdn(a2-3)Gal(b1-4)Glc
Method in brief: as §1

[12] = biological target: Man(a1-2)Man(a1-3)[Man(a1-2)Man(a1-6)]Man
Method in brief: as §1

[13] = biological target: Neu5Ac(a2-3)Gal(b1-3)GlcNAc(b1-2)Man(a1-3)[Neu5Ac(a2-3)Gal(b1-3)GlcNAc(b1-2)Man(a1-6)]Man(b1-4)GlcNAc(b1-4)GlcNAc
Method in brief: as §1

[14] = biological target: Neu5Ac(a2-3)Gal(b1-3)GlcNAc(b1-3)Gal(b1-3)GlcNAc
Method in brief: as §1

[15] = biological target: Neu5Ac(a2-3)Gal(b1-3)GlcNAc(b1-3)GalNAc
Method in brief: as §1

[16] = biological target: Neu5Ac(a2-3)Gal(b1-4)GlcNAc(b1-2)Man
Method in brief: as §1

[17] = biological target: Neu5Ac(a2-3)Gal(b1-4)GlcNAc(b1-3)Gal(b1-3)GlcNAc
Method in brief: as §1

[18] = biological target: Neu5Ac(a2-3)Gal(b1-4)[Fuc(a1-3)]GlcNAc(b1-6)[Gal(b1-3)]GalNAc
Method in brief: as §1

[19] = biological target: Neu5Ac(a2-3)Gal(b1-4)[Fuc(a1-3)]GlcNAc(b1-6)[Neu5Ac(a2-3)Gal(b1-3)]GalNAc
Method in brief: as §1

[20] = biological target: Neu5Ac(a2-3)[GalNAc(b1-4)]Gal(b1-4)GlcNAc(b1-3)GalNAc
Method in brief: as §1

[21] = biological target: Neu5Ac(a2-6)Gal(b1-4)Glc
Method in brief: as §1

[22] = biological target: Neu5Ac(a2-6)Gal(b1-4)GlcNAc(b1-6)GalNAc
Method in brief: as §1

[23] = biological target: Neu5Ac9Ac(a2-3)Gal(b1-3)GlcNAc
Method in brief: as §1

[24] = biological target: Neu5Ac9Ac(a2-3)Gal(b1-4)GlcNAc
Method in brief: as §1

[25] = biological target: Neu5Gc(a2-8)Neu5Gc(a2-6)Gal(b1-4)GlcNAc
Method in brief: as §1

B1: FGF1 (Homo sapiens), P05230 (protein)
chain: MAEGEITTFTALTEKFNLPPGNYKKPKLLYSNGGHFLRILPDGTVDGTRDRSDQHIQLQLSAESVGEVYIKSTETGQYLAMTDGLLYGSQTPNEECLFLERLEENHYNTYISKHAEKNWFVGLKKNGSCKRGPRTHYGQAILFLPLPASSED
- glycan array binding signal (z-score) [1]: 6.98
- glycan array binding signal (z-score) [2]: -0.848
- glycan array binding signal (z-score) [3]: 0.705
- glycan array binding signal (z-score) [4]: 1.24
- glycan array binding signal (z-score) [5]: -0.751
- glycan array binding signal (z-score) [6]: -0.832
- glycan array binding signal (z-score) [7]: 0.25
- glycan array binding signal (z-score) [8]: -0.782
- glycan array binding signal (z-score) [9]: -0.417
- glycan array binding signal (z-score) [10]: 1.12
- glycan array binding signal (z-score) [11]: 3.53
- glycan array binding signal (z-score) [12]: -0.916
- glycan array binding signal (z-score) [13]: 4.88
- glycan array binding signal (z-score) [14]: -0.881
- glycan array binding signal (z-score) [15]: -0.187
- glycan array binding signal (z-score) [16]: 5.56
- glycan array binding signal (z-score) [17]: -0.884
- glycan array binding signal (z-score) [18]: 0.146
- glycan array binding signal (z-score) [19]: 0.465
- glycan array binding signal (z-score) [20]: -0.27
- glycan array binding signal (z-score) [21]: 0.536
- glycan array binding signal (z-score) [22]: 4.24
- glycan array binding signal (z-score) [23]: 1.47
- glycan array binding signal (z-score) [24]: -0.689
- glycan array binding signal (z-score) [25]: -0.059
